From PubChem
Compounds with a hit are over-represented: about 2.5% of the library has one in this group of screens.
Cruzain inh Det – blocks cruzain activity in presence of Triton detergent; P25779; purified cruzain, Z-FR-AMC fluorescence, 0.01% Triton; Potency, µM, actives largely listed as inhibitors; hit rate 0.43% among 200,000; AID 1478; further: nearly all actives have a fitted effect of over 40% in size
Target sequence (P25779 123-467 limits assumed): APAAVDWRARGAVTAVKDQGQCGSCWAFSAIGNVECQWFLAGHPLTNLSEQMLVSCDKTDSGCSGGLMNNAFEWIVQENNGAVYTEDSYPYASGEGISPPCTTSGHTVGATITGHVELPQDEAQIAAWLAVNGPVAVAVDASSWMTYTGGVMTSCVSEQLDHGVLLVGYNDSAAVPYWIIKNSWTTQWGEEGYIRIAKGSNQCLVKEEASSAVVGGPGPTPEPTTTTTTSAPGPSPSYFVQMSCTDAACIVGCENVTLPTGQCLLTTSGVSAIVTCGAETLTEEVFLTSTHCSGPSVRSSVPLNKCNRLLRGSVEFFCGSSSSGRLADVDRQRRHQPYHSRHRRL
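Compounds were screened in titration against cruzain (1.5 nM) with 0.01% Triton X-100 to counter colloidal aggregation. Activity was the AMC fluorescence increase over 60 s after adding 2 uM Z-FR-AMC at pH 5.5.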
Cruzain noTriton – blocks cruzain activity in detergent-free assay. hit rate 2.3% among 200,000. AID 1476. Potency, µM, usual class: inhibitors. P25779. purified cruzain, Z-FR-AMC fluorescence, no detergent; further: nearly all actives have a fitted effect of over 40% in size
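Purified cruzain at 1.5 nM, pre-incubated 15 min with compound at room temperature in 100 mM sodium acetate pH 5.5, 5 mM DTT, 0.00005% Triton X-100. Reaction started with 2 uM Z-FR-AMC; AMC fluorescence increase over 60 s gives rate.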
Hits are given with their value; i = inactive; ? = inconclusive; ! = not confirmed by another sample. The call rests on the fitted dose curve; in most records, active means well fitted curve in the direction sought with a large enough effect; inconclusive means small, poorly fitted or top-dose-only effect, or another doubt; inactive means no such curve, though single readings can be large; an effect the other way counts as inactive or inconclusive.

SMILES	Cruzain inh Det	Cruzain noTriton
CN(C)Cc1ccccc1-c1ccc2ncnc(NCc3cccs3)c2c1	i	i
O=[N+]([O-])c1cccc(C(=S)N2CCN(c3ccccc3)CC2)c1	i	i
Cc1ccc(NC(=O)c2ccco2)c(OCc2cc(=O)n3cc(C)sc3n2)c1	i	i
CCOC(=O)c1ccc(N2C(=O)c3[nH]nc(-c4ccc(C)cc4)c3C2c2ccc(O)cc2)cc1 (centres undefined)	i	?
COC(=O)c1c(NC(=O)COC(=O)CCS(=O)(=O)c2ccc(C)cc2)sc(C)c1C	i	i
CCOC(=O)c1cc(NC(=O)c2ccccc2)c(=O)n2c1oc1ccc(Cl)cc12	i	i
O=C(NC(=S)Nc1nc2c(ccc3ccccc32)s1)c1cccs1	i	20µM
COC(=O)C1C(O)CC[C@@H]2CN3CCc4c([nH]c5ccccc45)C3C[C@@H]12 (some centres undefined)	i	i
COc1ccc(NC(=O)Cn2nnc(C(=O)Nc3ccc(C)c(F)c3)c2N)cc1Cl	i	i
O=[N+]([O-])c1ccc2c(c1)C(N1CCOCC1)/C(=C/COc1ccc3ccccc3c1Br)O2 (centres undefined)	i	25µM
COc1cc(NC(=O)COC(=O)CNC(=O)c2cc(C)cc(C)c2)c(C)cc1[N+](=O)[O-]	?	i
COc1ccc(NC(=O)COc2ccc(S(=O)(=O)NC3CCCCC3)cc2)c(OC)c1	i	i
N#CCC(=N)N1CCN(c2ccccc2)CC1	i	i
CC1=C(C(=O)Nc2cccnc2)C(c2cccc(F)c2)n2nc(SCc3ccccc3F)nc2N1 (centres undefined)	i	i
CCOc1ccc(-n2c(SCC(=O)Nc3cc(OC)c([N+](=O)[O-])cc3C)nc3ccccc32)cc1	i	7.94µM
Oc1csc(Cc2nc(-c3ccc(-c4ccccc4)cc3)cs2)n1	i	10µM
CC(C)(C)Nc1nc(N2CCCC2)nc(N2CCCC2)n1	i	i
Cc1ccc(N2C(=O)CS(=O)(=O)C23C(=O)N(Cc2ccccc2F)c2ccccc23)cc1Cl (centres undefined)	i	1.3µM
Cc1cccc(NC(=O)CSc2nc(-c3cccc(C)c3)nc3c2Cc2c(CO)cnc(C)c2O3)c1	i	i
Cc1ccc(CN2CCSc3ccc(C(=O)Nc4ccc(Cl)cc4)cc32)cc1	i	7.9µM
CC(C)CC(=O)NC(=S)Nc1nc(-c2ccc(Cl)cc2)cs1	i	?
C=C1c2c(Cl)ccc(O)c2C(O)=C2C(=O)[C@@]3(O)C(O)=C(C(N)=O)C(=O)[C@@H](N(C)C)[C@@H]3[C@@H](O)[C@H]12	i	i
CC(=O)Nc1ccc(-c2cc(-c3ccc(NC(C)=O)cc3)nc(-c3ccccc3)n2)cc1	i	16µM
CN(Cc1ccccc1)c1ccc(-c2nc(-c3cccnc3)no2)cc1[N+](=O)[O-]	i	25µM
CCc1ccc(-c2nc(CSCC(=O)N3CCN(c4ccc(F)cc4)CC3)c(C)o2)cc1	i	i
SMILES	Cruzain inh Det	Cruzain noTriton
COc1ccccc1-c1cncnc1Nc1ccccc1	i	i
N#Cc1c(Nc2ccccc2)sc(C(=O)c2ccccc2)c1N	i	i
Cc1ccc(CSc2ncc(Cl)c(C(=O)Nc3nnc(C)s3)n2)cc1	i	i
COc1ccc(Nc2nnc(SC(C(=O)Nc3ccc(OC)c(Cl)c3)c3ccccc3)s2)cc1 (centres undefined)	i	6.3µM
COc1cc2nc(SCc3ccc(C(F)(F)F)cc3)n(Cc3cccs3)c(=N)c2cc1OC	i	?
Oc1ccc(Nc2nc(-c3cccs3)cs2)cc1	i	i
CCc1ccc2occ(CC(=O)Nc3c(C(=O)Nc4ccc(C)cc4)oc4ccccc34)c2c1	i	i
Cc1ccc(Cl)cc1N1CCN(C(=O)C2CCN(S(=O)(=O)c3c(C)noc3/C=C/c3ccccc3F)CC2)CC1	i	6.3µM
c1cn2cc(CSC3CCCCC3)nc2s1	i	i
C[C@]12C[C@@](C)(C=C1/C=C/c1ccccc1)C(=O)C[C@H]2c1ccccc1	i	i
N=c1c(S(=O)(=O)c2ccccc2)cc2c(=O)n3ccccc3nc2n1CC1CCCO1 (centres undefined)	31.6µM	?
Clc1cccc(N2CCN(c3nc4ccccc4n4nnnc34)CC2)c1	i	20µM
CCn1c2c(c(=O)n3ncc(C(=O)Nc4ccc(C(=O)OC)cc4)c13)CN(Cc1ccc(OC)cc1)CC2	i	?
O=C(Nc1ccccc1Br)C(Cc1ccccc1)NS(=O)(=O)c1cccc2nsnc12 (centres undefined)	i	?
COc1ccc(Cl)cc1Nc1nc(-c2sc(NC(=O)C(C)(C)C)nc2C)cs1	i	i
CCc1ccc(NCc2cccn2-c2nnc(N3CCCCCC3)s2)cc1	i	i
Cc1ccc(CN2CCSc3ccc(C(=O)NCc4ccc(OC(C)C)cc4)cc32)cc1	i	i
CC(C)(C)OC(=O)N1CCC(c2c(C(=O)N3CCN(c4ccccc4F)CC3)cnn2-c2ccccc2Cl)CC1	i	?
COc1ccc(OC)c(NC(=O)COC(=O)CNC(=O)c2ccc(OC)c(OC)c2)c1	i	i
Cc1ccc(Cn2ccn(CC(=O)Nc3ccccc3C(F)(F)F)c(=O)c2=O)cc1	i	?
O=[N+]([O-])c1cccc(-c2nc(-c3cccs3)c(-c3cccs3)[nH]2)c1	i	?
COc1ccc(CNC(=O)c2c(Nc3ccccc3C)sc(C(=O)c3ccccc3)c2N)cc1	i	?
COc1cc(/C=N/NC(=O)COc2c(C)cc([N+](=O)[O-])cc2C)ccc1OC(=O)c1ccccc1	i	25µM
CC(C)(C)OC(=O)N1CCC(c2c(C(=O)NCc3cccc(Cl)c3)cnn2-c2ccc(F)cc2)CC1	i	i
CCOC(=O)c1c(-c2ccccc2)oc2ccc(NS(=O)(=O)c3ccc(C(C)C)cc3)cc12	i	20µM
SMILES	Cruzain inh Det	Cruzain noTriton
CCN(CC)CCNC(=O)c1ccc2c(c1)NC(=O)C(CS(=O)(=O)Cc1cccc(Br)c1)N2 (centres undefined)	i	i
Cc1sc2ncnc(Sc3ccccc3C(=O)Nc3ccc(C#N)cc3)c2c1C	i	i
Cc1nnc(SCC(=O)Nc2ccc(S(=O)(=O)N3CCCC3)cc2)n1N	i	i
O=C(Nc1ccc([N+](=O)[O-])cc1Cl)c1cc(Cl)ccc1O	5.62µM!	i
Cc1cc(C(=O)CSc2nn(-c3ccccc3)c(=S)s2)c(C)n1Cc1ccco1	i	25µM
COc1cc2c(cc1NC(=O)/C=C/c1ccc([N+](=O)[O-])cc1)oc1ccccc12	i	5µM
Cn1c(NCc2cccc(Cl)c2)nc2ccccc21	i	i
Cc1cccc(-n2ncc3c(Nc4ccc(C)c(Cl)c4)ncnc32)c1	i	i
CC(C)CC(C(=O)Nc1oc(-c2ccccc2)c(-c2ccccc2)c1C#N)N1C(=O)c2ccccc2C1=O (centres undefined)	i	3.2µM
O=C(Cn1nc(-c2ccccc2)c2c(c1=O)CCCC2)Nc1ccc(F)c(Cl)c1	i	i
O=C(NCCc1csc2nc(-c3ccccc3F)nn12)c1ccco1	i	i
Cc1cc(C(=O)CN2C(=O)NC(C)(c3cccc(Br)c3)C2=O)c(C)n1Cc1ccco1 (centres undefined)	i	32µM
Cc1nc(N)sc1-c1csc(Nc2ccccc2)n1	25.1µM	12.6µM
COC(=O)c1ccccc1NC(=O)CSc1c2c(nc3ccc(Cl)cc13)CCCC2	i	i
COc1ccccc1NC(=O)CSc1ncc2c(n1)-c1cc(Cl)ccc1N(Cc1ccccc1)S2(=O)=O	i	6.31µM
COc1ccc(Nc2nc(-c3cccs3)cs2)cc1	i	16µM
CCOc1ccc(-c2nonc2NC(=O)c2ccc(C)cc2)cc1OCC	i	i
COc1cccc(CNC(=O)Cn2ncn3nc(-c4cccs4)cc3c2=O)c1OC	i	i
Cn1c(=O)n(C)c2cc(S(=O)(=O)N3CCOCC3)ccc21	i	i
